Results published in ChEMBL document CHEMBL3988442, “University of Dundee, Small-Polar-MMV Screening Library” (2021).
For part of these data: Measured potencies and affinities stand elsewhere.

Assays:
[1] = target: T1, Methionyl-tRNA synthetase, putative (Leishmania donovani (strain BPK282A1)) (UniProt E9BF75); assay: Leishmania donovani Methionine tRNA synthetase (LdMetRS):v7. Dose response assay; format: functional; set-up: conc 80 nM, time 150 minutes
T1 sequence (whole entry): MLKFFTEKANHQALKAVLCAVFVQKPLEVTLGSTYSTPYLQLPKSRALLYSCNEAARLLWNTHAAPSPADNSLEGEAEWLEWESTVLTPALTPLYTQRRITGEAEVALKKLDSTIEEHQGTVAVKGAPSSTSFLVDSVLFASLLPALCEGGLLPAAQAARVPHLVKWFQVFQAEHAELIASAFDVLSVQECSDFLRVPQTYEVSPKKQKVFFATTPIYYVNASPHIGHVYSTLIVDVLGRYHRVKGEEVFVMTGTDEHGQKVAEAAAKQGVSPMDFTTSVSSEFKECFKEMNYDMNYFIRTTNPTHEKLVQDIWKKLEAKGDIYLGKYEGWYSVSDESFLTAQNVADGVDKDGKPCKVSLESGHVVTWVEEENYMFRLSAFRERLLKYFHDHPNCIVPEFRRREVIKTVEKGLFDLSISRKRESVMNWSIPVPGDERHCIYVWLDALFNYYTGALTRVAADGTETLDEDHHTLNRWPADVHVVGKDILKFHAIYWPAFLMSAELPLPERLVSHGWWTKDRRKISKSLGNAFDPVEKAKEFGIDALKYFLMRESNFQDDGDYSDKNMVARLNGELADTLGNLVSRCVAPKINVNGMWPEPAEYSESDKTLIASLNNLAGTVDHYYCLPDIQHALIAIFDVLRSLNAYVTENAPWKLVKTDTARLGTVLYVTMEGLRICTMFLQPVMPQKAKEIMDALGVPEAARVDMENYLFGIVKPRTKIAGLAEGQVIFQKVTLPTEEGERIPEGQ

[2] = target: Protein translocase subunit SecA (Escherichia coli (strain K12)) (UniProt P10408); assay: Assay to Identify E. coli SecA ATPase Inhibitors; format: functional; set-up: scale not given: direction of the effect not stated beside the values; settings: 30 µM
[3] = target: T2, Ubiquitin-activating enzyme e1, putative (Leishmania donovani (strain BPK282A1)) (UniProt E9BSI1); assay: Leishmania donovani Ubiquitin Activating Enzyme (LdE1); format: functional; set-up: scale not given: direction of the effect not stated beside the values; settings: 30 µM
T2 sequence (whole entry): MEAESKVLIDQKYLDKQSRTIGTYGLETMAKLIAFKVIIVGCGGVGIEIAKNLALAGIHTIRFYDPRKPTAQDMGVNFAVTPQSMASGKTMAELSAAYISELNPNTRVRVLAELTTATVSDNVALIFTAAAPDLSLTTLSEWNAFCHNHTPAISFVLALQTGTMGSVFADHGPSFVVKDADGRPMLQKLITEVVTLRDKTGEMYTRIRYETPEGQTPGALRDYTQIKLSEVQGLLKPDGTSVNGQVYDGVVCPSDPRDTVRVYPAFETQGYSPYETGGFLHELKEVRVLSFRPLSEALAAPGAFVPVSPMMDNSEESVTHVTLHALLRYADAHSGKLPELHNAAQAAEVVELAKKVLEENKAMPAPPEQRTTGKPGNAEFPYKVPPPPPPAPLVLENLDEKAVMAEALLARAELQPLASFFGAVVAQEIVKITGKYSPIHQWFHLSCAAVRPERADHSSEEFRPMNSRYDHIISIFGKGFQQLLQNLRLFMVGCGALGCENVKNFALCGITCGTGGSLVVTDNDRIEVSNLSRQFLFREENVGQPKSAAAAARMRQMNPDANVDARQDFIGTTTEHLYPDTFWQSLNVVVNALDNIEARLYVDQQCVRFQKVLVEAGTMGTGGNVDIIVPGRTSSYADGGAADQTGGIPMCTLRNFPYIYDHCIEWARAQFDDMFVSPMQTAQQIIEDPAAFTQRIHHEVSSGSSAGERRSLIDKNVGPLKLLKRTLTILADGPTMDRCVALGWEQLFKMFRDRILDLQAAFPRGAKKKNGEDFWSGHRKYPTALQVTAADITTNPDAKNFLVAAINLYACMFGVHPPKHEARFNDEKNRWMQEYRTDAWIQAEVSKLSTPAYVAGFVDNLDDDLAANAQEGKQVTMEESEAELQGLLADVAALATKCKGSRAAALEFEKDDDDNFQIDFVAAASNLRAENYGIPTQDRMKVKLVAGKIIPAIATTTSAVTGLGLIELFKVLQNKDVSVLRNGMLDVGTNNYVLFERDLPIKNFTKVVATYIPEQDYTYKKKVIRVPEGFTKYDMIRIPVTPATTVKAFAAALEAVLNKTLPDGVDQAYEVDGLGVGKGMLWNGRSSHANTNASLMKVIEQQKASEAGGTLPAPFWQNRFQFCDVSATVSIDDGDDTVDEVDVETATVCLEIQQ

[4] = target: AMP-activated protein kinase, AMPK (Homo sapiens) (UniProt P54646+O43741+P54619+Q9UGJ0+Q9Y478+Q13131+Q9UGI9); assay: AMP-dependent Kinase enzyme assay. An in vitro enzyme assay that detects ADP turnover that is directly proportional to AMPK activity. This uses naive AMPK that is activated during the assay with MK-8722; format: functional; set-up: scale not given: direction of the effect not stated beside the values; settings: 30 µM
[5] = target: Sialic acid-binding Ig-like lectin 9 (Homo sapiens) (UniProt Q9Y336); assay: Hs-Siglec9 ALPHAscreen SOP 20170721; set-up: scale not given: direction of the effect not stated beside the values; settings: 10 µM
Trypanosoma cruzi = assay: Trypanosoma cruzi phosphomannomutase and mannose-1-phosphate guanylyltransferase assay; format: functional; set-up: scale not given: direction of the effect not stated beside the values; settings: 10 µM
[6] = target: T3, Arginase-2, mitochondrial (Homo sapiens) (UniProt P78540); assay: in vitro enzyme assay to detect the production of urea directly proportional to the activity of Arginase II; format: functional; set-up: scale not given: in the data most compounds retested in dose-response had high values
T3 sequence (whole entry): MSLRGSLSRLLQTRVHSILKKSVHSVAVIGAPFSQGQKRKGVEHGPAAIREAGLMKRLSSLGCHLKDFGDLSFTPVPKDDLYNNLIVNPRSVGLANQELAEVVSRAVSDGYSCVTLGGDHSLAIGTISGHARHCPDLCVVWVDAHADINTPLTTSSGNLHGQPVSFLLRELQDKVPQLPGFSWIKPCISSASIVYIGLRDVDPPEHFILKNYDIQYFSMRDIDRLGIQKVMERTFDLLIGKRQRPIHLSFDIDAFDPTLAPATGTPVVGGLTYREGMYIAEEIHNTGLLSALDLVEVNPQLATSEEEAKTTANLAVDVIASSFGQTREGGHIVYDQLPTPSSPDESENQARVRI

[7] = target: T4, Proteasome subunit beta (Trypanosoma cruzi) (UniProt O96673); assay: Trypanosoma cruzi proteasome chymotrypsin-like activity (TcProtChymo) assay.; format: functional; set-up: scale not given: in the data most compounds retested in dose-response had high values; settings: 9.37 µM
T4 sequence (whole entry): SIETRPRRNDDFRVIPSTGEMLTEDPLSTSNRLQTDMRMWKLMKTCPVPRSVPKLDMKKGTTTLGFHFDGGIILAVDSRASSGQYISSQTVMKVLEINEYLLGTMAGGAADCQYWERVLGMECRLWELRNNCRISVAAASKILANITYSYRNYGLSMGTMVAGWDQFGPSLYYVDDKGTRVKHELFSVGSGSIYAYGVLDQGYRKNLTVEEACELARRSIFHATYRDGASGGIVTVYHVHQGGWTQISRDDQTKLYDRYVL

Homo sapiens = organism: Homo sapiens; assay: To identify inhibition of the IFN signalling (Jak-Stat) pathway via expression of an eGFP reporter gene under the control of an IFN-stimulated response element (ISRE) containing MxA promoter.; format: functional; set-up: scale not given: direction of the effect not stated beside the values; settings: 30 µM
[8] = target: T5, Tyrosyl-tRNA synthetase, putative (Trypanosoma cruzi (strain CL Brener)) (UniProt Q4DSP6); assay: Trypanosoma cruzi tyrosyl tRNA synthetase (TcYRS) _High Tyrosine SOP; format: functional; set-up: scale not given: in the data most compounds retested in dose-response had high values; settings: 30 µM
T5 sequence (whole entry): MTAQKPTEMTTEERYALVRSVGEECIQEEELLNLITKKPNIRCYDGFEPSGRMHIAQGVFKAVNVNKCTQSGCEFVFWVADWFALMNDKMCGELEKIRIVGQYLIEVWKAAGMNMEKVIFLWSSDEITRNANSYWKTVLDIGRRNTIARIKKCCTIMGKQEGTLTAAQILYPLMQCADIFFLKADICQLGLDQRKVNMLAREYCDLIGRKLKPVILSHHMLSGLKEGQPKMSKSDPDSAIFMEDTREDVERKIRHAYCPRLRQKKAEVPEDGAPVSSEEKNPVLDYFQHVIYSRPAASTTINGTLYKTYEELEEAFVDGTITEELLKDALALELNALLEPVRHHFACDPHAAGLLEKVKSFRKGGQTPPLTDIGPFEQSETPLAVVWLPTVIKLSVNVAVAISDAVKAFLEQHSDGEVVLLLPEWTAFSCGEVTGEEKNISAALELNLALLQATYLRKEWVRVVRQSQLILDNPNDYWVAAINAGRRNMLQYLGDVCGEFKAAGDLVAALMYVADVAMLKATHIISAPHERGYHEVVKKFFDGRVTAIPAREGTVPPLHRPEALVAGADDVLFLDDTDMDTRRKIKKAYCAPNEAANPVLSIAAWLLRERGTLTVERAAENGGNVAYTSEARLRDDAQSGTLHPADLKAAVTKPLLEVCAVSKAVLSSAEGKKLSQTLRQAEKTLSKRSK

[9] = target: T5, Tyrosyl-tRNA synthetase, putative (Trypanosoma cruzi (strain CL Brener)); assay: Trypanosoma cruzi tyrosyl tRNA synthetase (TcYRS) SOP; format: functional; set-up: scale not given: direction of the effect not stated beside the values; settings: 30 µM
[10] = target: Chromo domain-containing protein 1 (Saccharomyces cerevisiae (strain ATCC 204508 / S288c) (Baker's yeast)) (UniProt P32657); assay: ScCHD-1 Enzyme Inhibition Assay; format: functional; set-up: scale not given: in the data most compounds retested in dose-response had high values; settings: 30 µM
Sequence of Chromo domain-containing protein 1 (Saccharomyces cerevisiae (strain ATCC 204508 / S288c) (Baker's yeast)) (P32657 whole entry, the tested form may be a part): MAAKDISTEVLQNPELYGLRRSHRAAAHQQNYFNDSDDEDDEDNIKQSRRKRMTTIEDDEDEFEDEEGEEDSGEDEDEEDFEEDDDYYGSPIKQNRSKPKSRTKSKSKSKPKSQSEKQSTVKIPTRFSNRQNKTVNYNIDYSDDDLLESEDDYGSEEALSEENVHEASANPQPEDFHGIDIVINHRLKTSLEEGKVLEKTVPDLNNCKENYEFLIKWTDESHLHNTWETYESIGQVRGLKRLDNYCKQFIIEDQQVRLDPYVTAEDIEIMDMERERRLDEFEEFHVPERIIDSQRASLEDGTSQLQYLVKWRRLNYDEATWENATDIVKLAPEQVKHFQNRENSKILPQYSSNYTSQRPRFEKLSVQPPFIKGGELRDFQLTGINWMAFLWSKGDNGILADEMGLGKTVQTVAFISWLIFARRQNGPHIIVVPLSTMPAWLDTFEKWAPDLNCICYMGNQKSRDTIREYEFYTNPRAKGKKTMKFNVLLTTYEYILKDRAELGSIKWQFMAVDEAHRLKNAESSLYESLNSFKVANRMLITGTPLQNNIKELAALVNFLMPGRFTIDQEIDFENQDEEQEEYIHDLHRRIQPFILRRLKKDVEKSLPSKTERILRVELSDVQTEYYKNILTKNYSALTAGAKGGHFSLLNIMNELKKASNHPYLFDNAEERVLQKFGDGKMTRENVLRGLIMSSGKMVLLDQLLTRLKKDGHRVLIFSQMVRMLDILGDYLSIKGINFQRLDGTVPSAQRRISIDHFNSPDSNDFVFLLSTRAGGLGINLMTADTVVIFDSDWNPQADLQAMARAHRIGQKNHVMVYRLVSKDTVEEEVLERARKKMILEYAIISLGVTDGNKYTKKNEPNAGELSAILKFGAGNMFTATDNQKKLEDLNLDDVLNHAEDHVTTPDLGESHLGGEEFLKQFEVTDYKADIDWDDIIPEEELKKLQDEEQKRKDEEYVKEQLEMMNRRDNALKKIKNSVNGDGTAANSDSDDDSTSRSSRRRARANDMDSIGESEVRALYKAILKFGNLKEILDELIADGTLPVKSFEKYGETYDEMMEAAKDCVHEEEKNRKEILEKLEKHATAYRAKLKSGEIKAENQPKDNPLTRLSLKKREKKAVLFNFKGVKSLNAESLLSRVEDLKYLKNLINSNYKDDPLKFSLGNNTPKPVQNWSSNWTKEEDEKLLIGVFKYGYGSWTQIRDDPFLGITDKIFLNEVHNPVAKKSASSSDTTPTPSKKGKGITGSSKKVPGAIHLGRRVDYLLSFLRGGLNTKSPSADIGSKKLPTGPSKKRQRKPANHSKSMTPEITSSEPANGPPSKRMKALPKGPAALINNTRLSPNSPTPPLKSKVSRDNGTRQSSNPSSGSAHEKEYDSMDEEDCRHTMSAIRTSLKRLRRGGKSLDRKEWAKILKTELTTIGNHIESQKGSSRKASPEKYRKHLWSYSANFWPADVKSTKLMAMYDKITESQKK

Sequence of Protein translocase subunit SecA (Escherichia coli (strain K12)) (P10408 whole entry): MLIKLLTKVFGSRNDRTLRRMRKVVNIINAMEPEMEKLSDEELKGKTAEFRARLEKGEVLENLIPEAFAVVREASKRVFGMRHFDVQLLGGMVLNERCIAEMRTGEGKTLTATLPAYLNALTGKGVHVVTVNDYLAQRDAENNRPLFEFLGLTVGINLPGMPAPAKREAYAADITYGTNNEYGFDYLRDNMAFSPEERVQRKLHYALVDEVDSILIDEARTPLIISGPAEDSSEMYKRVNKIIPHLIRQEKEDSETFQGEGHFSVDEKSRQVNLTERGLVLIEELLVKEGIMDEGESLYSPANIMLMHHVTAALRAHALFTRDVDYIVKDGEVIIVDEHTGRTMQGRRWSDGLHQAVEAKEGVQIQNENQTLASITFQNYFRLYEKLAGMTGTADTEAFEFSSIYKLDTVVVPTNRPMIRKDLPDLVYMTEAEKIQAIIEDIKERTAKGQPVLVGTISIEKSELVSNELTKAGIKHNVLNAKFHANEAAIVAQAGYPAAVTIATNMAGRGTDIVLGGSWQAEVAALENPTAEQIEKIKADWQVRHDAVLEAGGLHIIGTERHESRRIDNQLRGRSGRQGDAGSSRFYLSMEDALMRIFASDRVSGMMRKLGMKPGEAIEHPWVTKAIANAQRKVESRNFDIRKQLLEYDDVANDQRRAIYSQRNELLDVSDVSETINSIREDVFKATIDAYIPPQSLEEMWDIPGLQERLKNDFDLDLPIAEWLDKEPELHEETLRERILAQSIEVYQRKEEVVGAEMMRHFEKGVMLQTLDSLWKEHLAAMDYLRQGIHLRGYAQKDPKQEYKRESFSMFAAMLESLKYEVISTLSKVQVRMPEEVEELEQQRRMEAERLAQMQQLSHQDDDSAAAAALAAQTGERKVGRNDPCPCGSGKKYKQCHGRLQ
Sequence of Sialic acid-binding Ig-like lectin 9 (Homo sapiens) (Q9Y336 whole entry): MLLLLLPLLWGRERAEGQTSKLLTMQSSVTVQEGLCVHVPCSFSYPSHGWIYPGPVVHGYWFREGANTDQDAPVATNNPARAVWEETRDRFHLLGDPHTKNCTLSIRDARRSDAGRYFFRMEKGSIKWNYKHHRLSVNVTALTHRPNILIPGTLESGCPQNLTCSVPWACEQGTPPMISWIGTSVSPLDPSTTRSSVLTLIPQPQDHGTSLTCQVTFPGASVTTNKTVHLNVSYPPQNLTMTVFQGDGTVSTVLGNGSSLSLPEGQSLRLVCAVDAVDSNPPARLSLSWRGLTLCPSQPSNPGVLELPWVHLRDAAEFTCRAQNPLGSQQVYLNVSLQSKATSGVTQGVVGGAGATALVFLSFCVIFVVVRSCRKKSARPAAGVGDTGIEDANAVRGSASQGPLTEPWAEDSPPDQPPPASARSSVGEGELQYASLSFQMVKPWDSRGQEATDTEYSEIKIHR

Structure (SMILES)	PXC50 ([1]; MAX_EFFECT 33.25415677)	PXC50 ([1]; MAX_EFFECT 41.72535211)	Percent Effect [2]	Percent Effect [3]	Percent Effect [4]	Percent Effect [5]	Percent Effect (Trypanosoma cruzi)	Percent Effect ([6]; 33.3 µM)	Percent Effect [7]	Percent Effect (Homo sapiens)	Percent Effect [8]	Percent Effect [9]	Percent Effect [10]	PXC50 ([1]; MAX_EFFECT 19.47743468)	PXC50 ([1]; MAX_EFFECT 35.38732394)	Percent Effect ([6]; 30 µM)	PXC50 ([1]; MAX_EFFECT 1.767676768)	PXC50 ([1]; MAX_EFFECT 2.040816327)	PXC50 ([1]; MAX_EFFECT 3.800475059)	PXC50 ([1]; MAX_EFFECT 6.161971831)
Cc1nnc(NCC2(c3ccc(Cl)cc3Cl)CCOCC2)c(C#N)c1C	< 4	< 4	-4%	0%	-11.6%	42.2%	12.2%	1.91%	8.97%	10.4%	5.82%	2.44%	-12.2%							
c1ccc(C2CCN(c3cncc(-n4cccn4)n3)CC2)cc1			-1.56%	8.11%	3.62%	3.88%	1.17%	5.42%	14.1%	10%	9.9%	18.3%	-4.19%	< 4	< 4					
CSCC(=O)N1CCCC1c1noc(C2CC2)n1 (centres undefined)			-5.16%	10.7%	-6.47%	12.3%	4.97%	29.2%	-1.92%	4.6%	0.546%	11.1%	-16.6%			4.87%				
Cc1c(C(=O)O)sc2nc(Cc3ccccc3)nc(N)c12					4.73%												< 4	< 4		
FC1(F)CCN(Cc2ccccn2)CC12CCN(c1cccnc1)C2 (centres undefined)			-7.19%	2.7%	114%	-3.38%	-1.86%	2.87%	0.369%	49.7%	-3.24%	-2.56%	-1.38%						< 4	< 4
